Broadly, the inhibition is the change of the read-out against control, counted positive when it falls.

The structures appear in SMILES notation. Among all 130,000 compounds or so, about 1,200 (0.92%) were called active.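 The calls were made as follows: active = inhibition above the mean plus 3 SD, with well images judged a real hit on visual review (cut at about 60% in these data, passing the limit was not always enough); inconclusive = inhibition over the cutoff but images rejected on review; inactive = inhibition not above the cutoff.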 What follows is part of a selection rich in actives, with near analogues and random picks from the rest.

The test is described as follows: insulin gene promoter suppression in islet cells – imaging, TRM-6 cells (human fetal islet line), eGFP reporter, cell count, primary screen (AID 1273;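 as to normalized cell count: cells exposed to compound for 48 h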). The note with it: at 2 µM, reporter expression induced with tamoxifen; inhibition: stronger effect = higher value; normalized cell count: measured here: cell count, toxicity.
With `O=c1c([N+](=O)[O-])cc(C(F)(F)F)cn1Cc1cccc(Cl)c1`, the inhibition was -10.7% (inactive) and the normalized cell count was 66.7%.
The matching figures for `Cc1ccc(NC(=O)C2(N3CCC3=O)CCCCC2)cc1`: -35.7% (inactive) and 133%.
Taken in the same sequence, the figures for `Cc1ccc(CNC(=O)C2CCCN2C(=O)NCc2ccccc2)cc1` (stereo not drawn) were 59% (inactive) and 73.5%.
Taken in the same sequence, the figures for `CCOC(=O)Cn1nnnc1C` were 26.7% (inactive) and 95.5%.
As for `c1ccc(C2=Nc3cccc4cccc(c34)N2)cc1`, the inhibition was -73.5% (inactive) and the normalized cell count is 133%.
The matching figures for `N/C(=N\OC(=O)/C=C/c1ccccc1)c1ccc(Br)cc1`: 14.3% (inactive) and 133%.
For `Cc1ccccc1NC(=O)Cc1nnc(SCC(=O)N2CCN(c3ccccc3)CC2)n1C`, the inhibition was 18.2% (inactive) and the normalized cell count was 112%.
The matching figures for `O=C(Nc1ccc(N2CCN(C(=O)C3CC3)CC2)cc1)c1cccs1`: 36.8% (inactive) and 132%.
The matching figures for `CC(O)c1cccc(NC(=O)Cc2cccc3ccccc23)c1` (stereo not drawn): -38.9% (inactive) and 41%.
Taken in the same sequence, the figures for `CCOc1ccc(CCNC(=O)CSc2cc(=O)n(C)c3ccc(Cl)cc23)cc1OCC` were -11.8% (inactive) and 144%.
`CCCC(NC(=O)c1ccccc1)c1nc2ccccc2n1Cc1ccc(C(=O)OC)o1` (stereo not drawn): the inhibition was -17.5% (inactive) and the normalized cell count turned out to be 206%.
With `Cc1ccc(S(=O)(=O)Cc2cc(-c3ccc(Cl)cc3)no2)cc1`, the inhibition was 25% (inactive) and the normalized cell count amounted to 128%.
The matching figures for `COCc1cc(C(C)=O)ccc1OC`: 30.8% (inactive) and 97.5%.
As for `COc1ccccc1NC(=O)CC(NCCN(C)C)C(=O)O` (stereo not drawn), the inhibition was 72.4% (active) and the normalized cell count was determined as 43%.
Taken in the same sequence, the figures for `N/C(=N\OC(=O)Cc1ccccc1[N+](=O)[O-])c1ccc(Br)cc1` were 7.69% (inactive) and 129%.
Regarding `Cc1nnc(SCC(=O)N2CCN(c3ccccc3)CC2)n1-c1ccccc1`, the inhibition is -41% (inactive) and the normalized cell count stood at 117%.
In the case of `CCCN(C(=O)CSc1nnnn1C)c1c(N)n(Cc2ccccc2)c(=O)[nH]c1=O`, the inhibition was -90.9% (inactive) and the normalized cell count was 30.3%.
Taken in the same sequence, the figures for `CCOC(=O)c1nnn(-c2nonc2-n2cccc2)c1CN1CCOCC1` were 13.9% (inactive) and 62.1%.
On to `COc1ccc(NC(=O)CSc2nnc(-c3cccs3)n2Cc2ccco2)cc1OC`, for which the inhibition was 72.7% (active) and the normalized cell count was 109%.
On to `O=[N+]([O-])c1ccc(N2CCNCC2)cc1NCc1cccnc1`, for which the inhibition was 66.7% (active) and the normalized cell count is 150%.
Taken in the same sequence, the figures for `Cc1cccc(N(C(=O)Cc2cccs2)C(C(=O)NC2CCCC2)c2ccsc2)c1` (stereo not drawn) were -23.3% (inactive) and 119%.
Consider `Cn1c(N)c(C(=O)COC(=O)c2cnc(Cl)c(Cl)c2)c(=O)n(C)c1=O`, for which the inhibition was -42.9% (inactive) and the normalized cell count worked out at 106%.
Taken in the same sequence, the figures for `COc1cc(OC)cc(-c2nnc(N(C)C(=O)c3ccncc3)s2)c1` were 36.4% (inactive) and 156%.
For `Cc1ccc(CC(=O)Nc2cccc(C#N)c2)cc1`, the inhibition was -16.7% (inactive) and the normalized cell count worked out at 153%.
In the case of `COc1ccc(C(=O)N2CCC(C(=O)Nc3ccc(C)cc3)CC2)cc1`, the inhibition is 33.3% (inactive) and the normalized cell count was found to be 85.5%.
Take `O=[N+]([O-])c1ccccc1NCc1ccccc1Cl`: the inhibition is 33.3% (inactive) and the normalized cell count stood at 123%.
Taken in the same sequence, the figures for `CCSc1ccccc1C(=O)Nc1ccc2c(c1)OCO2` were -63.2% (inactive) and 84.3%.
Taken in the same sequence, the figures for `Cc1ccc(Nc2nnc(SCc3ccccc3)s2)cc1` were 100% (active) and 9.38%.
In the case of `O=C(c1ccccc1)N1CCN(c2ccc([N+](=O)[O-])c(NCc3ccco3)c2)CC1`, the inhibition was -9.68% (inactive) and the normalized cell count is 122%.
The matching figures for `CCOC(=O)c1sc(NC(=O)CSc2nc(O)c(Cc3ccccc3)c(=O)[nH]2)nc1C`: -50% (inactive) and 56.7%.
As for `CC(=O)c1cnc(SCC(=O)O)nc1C`, the inhibition was 26.7% (inactive) and the normalized cell count was 105%.
`O=c1[nH]c(CN2CCOCC2)nc2scc(-c3ccccc3)c12`: the inhibition was 25% (inactive) and the normalized cell count is 148%.
The matching figures for `Cc1nn2c3cc(N4CCOCC4)ccc3nc2c2ccccc12`: -63.5% (inactive) and 79.7%.
Taken in the same sequence, the figures for `Cc1ccc(OC(=O)CCC(=O)Nc2ccc(Br)cc2)cc1` were -66.7% (inactive) and 102%.
The matching figures for `CCC(=O)c1ccc(OCC(O)Cn2nc(C)c(C(C)=O)c2C)cc1` (stereo not drawn): 20% (inactive) and 57.4%.
Take `O=C(O)C1C2CC2CN1C(=O)c1ccc(Cl)cc1Cl` (stereo not drawn): the inhibition is -5.56% (inactive) and the normalized cell count was 121%.
Consider `Cc1ccsc1C(=O)N/N=C/c1ccc([N+](=O)[O-])cc1`, for which the inhibition is 6.67% (inactive) and the normalized cell count was determined as 153%.
The matching figures for `Cc1c(Br)ccc(NC(=O)COc2ccccc2C(N)=O)c1C`: -5.26% (inactive) and 50.7%.
The matching figures for `CC1CCN(CCC(=O)Nc2ccccc2)CC1`: 78.6% (active) and 39.9%.
The matching figures for `COC(=O)c1ccc(CN(c2ccccc2OC)S(=O)(=O)c2cccs2)o1`: 7.89% (inactive) and 71.6%.
As to `CCN1CCN(c2ccc(NC(=O)c3cnccn3)cc2)CC1`, the inhibition was -35.7% (inactive) and the normalized cell count stood at 74.9%.
Taken in the same sequence, the figures for `O=C(CCN1CCN(C/C=C/c2ccccc2)CC1)Nc1cccc(F)c1` were -57.1% (inactive) and 154%.
For the molecule `CCOC(=O)c1c(C)[nH]c(C2=NNC(=NC(C)COC)SC2)c1C` (stereo not drawn), the inhibition is 31.2% (inactive) and the normalized cell count came to 87.8%.
The matching figures for `Cc1ccc(NC(=O)CCN2CCc3ccccc3C2)cc1`: 28.6% (inactive) and 64.3%.
The matching figures for `CCOC(=O)c1cc(C)sc1NC(=O)C1CCC1`: 87.5% (active) and 161%.
The matching figures for `Cc1ccccc1NC(=O)c1nn(-c2ccc(F)c(F)c2)ccc1=O`: 25% (inactive) and 93.8%.
Turning to `Cc1ccc(O/C=C2\OC(=O)c3ccccc32)cc1`, the inhibition is 81.2% (active) and the normalized cell count amounted to 93%.
The matching figures for `COC(=O)C(CC(=O)Nc1cc(C)ccc1C)Nc1ccccc1OC` (stereo not drawn): 7.14% (inactive) and 131%.
Regarding `Nc1cccc(CCc2nc3ccccc3[nH]2)c1`, the inhibition is 17.2% (inactive) and the normalized cell count came to 146%.
Consider `COCCNC(=O)COc1ccccc1C`, for which the inhibition is 20.8% (inactive) and the normalized cell count was determined as 112%.
`CCCCCN1CC(O)=C(c2ccccc2)C1=N`: the inhibition is 9.59% (inactive) and the normalized cell count amounted to 61.8%.
The matching figures for `O=Cc1ccc(OCc2cn3ccccc3n2)cc1`: 36.4% (inactive) and 194%.
The matching figures for `Cc1nn(-c2ccccc2)c(C)c1/C=C/C(=O)OC(C)C(N)=O` (stereo not drawn): 68.8% (active) and 181%.
In the case of `COc1ccc(Cn2nnc3c(=O)[nH]c(C4CCN(C(=O)c5ccccc5Cl)CC4)nc32)cc1`, the inhibition was 72.7% (active) and the normalized cell count stood at 34.3%.
As to `COc1cc(NC(=O)COC(=O)c2cnc(C)cn2)c(C)cc1[N+](=O)[O-]`, the inhibition was 27.3% (inactive) and the normalized cell count was 90.4%.
Consider `O=C(CCN1C(=O)c2ccncc2C1=O)Nc1cc(F)ccc1F`, for which the inhibition is 25% (inactive) and the normalized cell count turned out to be 92%.
Taken in the same sequence, the figures for `CCCCOC(=O)Nc1nccs1` were 93.8% (active) and 53.2%.
`CC(NC(=S)NC1CCCCC1)C(c1ccccc1)N1CCOCC1` (stereo not drawn): the inhibition was -38.9% (inactive) and the normalized cell count came out at 111%.
With `O=C(Cc1cccc2ccccc12)NCCC1=CCCCC1`, the inhibition was -22.2% (inactive) and the normalized cell count was 92.7%.
The matching figures for `Cc1ccccc1NC(=O)Cn1c(=O)n(CC2CCCO2)c(=O)c2ccccc21` (stereo not drawn): 13.3% (inactive) and 106%.
`CCOc1ccc(CCN2C(=O)c3cccnc3C2=O)cc1OCC`: the inhibition was 68.4% (active) and the normalized cell count is 94.8%.
`CN(C)CCNC(=O)/C(=C/c1cccc([N+](=O)[O-])c1)NC(=O)c1ccccc1`: the inhibition is -14.3% (inactive) and the normalized cell count came out at 101%.
`Cc1cccc(C)c1NC(=S)N(Cc1cccnc1)Cc1ccccc1Cl`: the inhibition is -60% (inactive) and the normalized cell count turned out to be 73.3%.
In the case of `O=C(CSc1nnnn1C1CCCC1)Nc1ccc2c(c1)OCCO2`, the inhibition was 73.3% (active) and the normalized cell count worked out at 70.4%.
Turning to `Fc1ccccc1/C=C1\CCCC2=C1Nc1ncnn1C2c1ccccc1F` (stereo not drawn), the inhibition is 86.1% (active) and the normalized cell count was 102%.
With `COc1cccc2cc(S(=O)(=O)c3ccc(C)cc3)/c(=N/NS(=O)(=O)c3ccc(C)cc3)oc12`, the inhibition is 27.3% (inactive) and the normalized cell count was found to be 139%.
The matching figures for `COc1cc(NC(=O)c2cccs2)ccc1NC(=O)c1ccccc1Cl`: 20% (inactive) and 118%.
The matching figures for `COCCCNC(=S)NNC(=O)C(O)(c1ccccc1)c1ccccc1`: -89.5% (inactive) and 100%.
On to `Cc1nc(NC(=O)CN(C)S(=O)(=O)c2ccc(Cl)cc2)sc1C`, for which the inhibition is 80% (active) and the normalized cell count is 67.9%.
Taken in the same sequence, the figures for `O=C(NNc1cc(Cl)ccc1Cl)c1cccnc1Cl` were 11.1% (inactive) and 114%.
Taken in the same sequence, the figures for `CN(C)/C=C(/C(=O)c1ccccc1Cl)S(C)(=O)=O` were 75% (active) and 84.2%.
Consider `CCCCn1nc(C(=O)Nc2ccc(S(=O)(=O)Nc3ncccn3)cc2)c2ccccc2c1=O`, for which the inhibition was 25% (inactive) and the normalized cell count came to 158%.
With `CCOC12CC(C)(C)CC(C)(CC3=C1C(=O)CC(C)(C)C3)C2` (stereo not drawn), the inhibition was 73.7% (active) and the normalized cell count amounted to 4.89%.
Take `O=C(C1CCCO1)N1CCN(C(=S)NC2CC2)CC1` (stereo not drawn): the inhibition is -29.4% (inactive) and the normalized cell count turned out to be 80.6%.
For `Cc1nc(-c2ccc(NC(=O)c3cccs3)cc2)cs1`, the inhibition was 43.8% (inactive) and the normalized cell count turned out to be 89.3%.
The matching figures for `CCN(/N=C/c1ccc(N(C)C)cc1)c1nc2ccccc2[nH]1`: 86.7% (active) and 159%.
With `Fc1ccccc1N=C1Nc2cccc3cccc1c23`, the inhibition was 88.9% (active) and the normalized cell count was found to be 172%.
The matching figures for `Cc1cccc(NC(=O)COc2ccccc2C)n1`: -406% (inactive) and 56.6%.
On to `CN1CCN(C(=O)CCc2ncc(C(F)(F)F)cc2Cl)CC1`, for which the inhibition is 9.09% (inactive) and the normalized cell count worked out at 150%.
Regarding `C1CC1Cc1noc(CN2CCN(CC3CC3)CC2)n1`, the inhibition is 0% (inactive) and the normalized cell count was determined as 97.5%.
Taken in the same sequence, the figures for `Cc1ccc(S(=O)(=O)c2ccc(Oc3ccccc3)cc2)cc1` were -87.1% (inactive) and 116%.
Taken in the same sequence, the figures for `C=C(Br)Cn1c(CCCC)nc2ccccc21` were 85.7% (active) and 72.7%.
With `Cc1ccc(SCC(=O)Nc2ccc3c(c2)OCCO3)cc1`, the inhibition was 20.6% (inactive) and the normalized cell count came to 137%.
Taken in the same sequence, the figures for `Cc1ccc(-n2cc(CN(C)Cc3nccn3C)c(-c3cccc(C)c3)n2)cc1` were 41.7% (inactive) and 124%.
Taken in the same sequence, the figures for `Cc1ccc(C(=O)Cn2cccn2)cc1` were -62.5% (inactive) and 90.7%.
Taken in the same sequence, the figures for `COc1cc(C(=O)N[C@@H](C)C(=O)NCc2ccco2)cc(OC)c1OC` were 33.3% (inactive) and 166%.
Consider `CCN(CC)CCNC(=O)c1sc2ncn(CC(=O)Nc3ccc(C)c(Cl)c3)c(=O)c2c1C`, for which the inhibition is -14.3% (inactive) and the normalized cell count was 89.6%.
Taken in the same sequence, the figures for `CCOC(=O)c1ccccc1NC(=O)CSc1nc2ccccc2c(=O)[nH]1` were -83.3% (inactive) and 180%.
For `CCN(CC)CCn1c2ccc(Cl)cc2c2nc(C)sc21`, the inhibition was 46.1% (inactive) and the normalized cell count stood at 78.6%.

For the origin of these results see PubChem BioAssay AID1273 (Columbia University Molecular Screening Center, 2008).
